Screening results deposited in PubChem BioAssay by Sanford-Burnham Center for Chemical Genomics.
Shown are actives, neighbours in structure and some others; about 4% of the full set was active somewhere.
Peg3 promoter – Peg3 promoter-driven luciferase inhibitors, primary screen, cell-based, HeLa, luciferase luminescence; HeLa PEG-Prom luciferase reporter, overnight; inhibition, % at 20 µM; 360,000 compounds, 1.7% hits; AID 588405, 2011;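 active = inhibition of at least 50% at 20 µM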
CF NFkB block – inhibitors of PAF-induced NF-kB signaling, primary screen, cell-based, GFP fluorescence, uHTS; KKLEB NF-kB-GFP reporter, GFP fluorescence overnight; 360,000 compounds, 0.86% hits; AID 588850, 2011; inhibition, % at 5 µM;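 active = at least 50% inhibition at 5 µM, scaled per plate between neutral and stimulator controls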;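 also: PAF is a Pseudomonas aeruginosa culture filtrate used as stimulus; plate controls were PAF-stimulated DMSO wells for no effect and unstimulated DMSO wells for full effect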
TWEAK-Fn14 inh – inhibitors of TWEAK-Fn14 signaling, primary screen, luciferase reporter cells, uHTS | TWEAK-stimulated Fn14 reporter cells, luciferase luminescence, 8 h | inhibition, % at 10 µM | 360,000 compounds, 2% hits; in the data active = inhibition above about 50%
TROY NFkB inh – inhibitors of TROY-driven NF-kB signaling, primary screen, Q293 LMP1-TROYcd cells, NF-kB luciferase, uHTS. Q293 LMP1-TROYcd NF-kB luciferase reporter, 4 h. inhibition, % at 10 µM. 360,000 compounds, 0.98% hits. AID 1347056, 2019;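 active = compounds whose plate-normalised and pattern-corrected inhibition of the luciferase reporter signal at the single screening dose is 50% or more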
HIF-2a block – HIF-2a reporter inhibitors, primary screen, luminescence, 786-0 RCC cells; AID 624352, 2012; 360,000 compounds, 0.72% hits; inhibition, % at 18.8 µM; 786-0 RCC cells HIF-2a reporter, luciferase luminescence, overnight;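 active = inhibition of the luminescence signal of 40% or more relative to plate controls, in a single-dose primary screen at 18.75 µM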
KKLEB cytotox – cytotoxicity in KKLEB CF airway cells, primary screen, cytotoxicity control for CF NF-kB inhibitor project, cell-based, uHTS, fluorescence assay plates; AID 602141, 2011; 360,000 compounds, 0.36% hits; KKLEB CF airway cells viability, ATPlite luminescence, overnight; hits give low values; cells stimulated with P. aeruginosa culture filtrate; activity change (cytotoxicity), % at 5 µM;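 active = corrected activity change at or below -50% at 5 µM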
* hit, by the source's call; nt = not tested or not shown.

SMILES | Peg3 promoter | CF NFkB block | TWEAK-Fn14 inh | TROY NFkB inh | HIF-2a block | KKLEB cytotox
Cc1ccc(-n2nc3c([n+]2[O-])CCc2c-3no[n+]2[O-])cc1 | 2.4 | -1.5 | 56.9* | -3.8 | -24.8 | 9.0
COc1ccc(N=Nc2cc(OC)c(N)cc2OC)cc1 | -106.4 | -14.2 | -29.6 | -10.0 | -136.2 | 7.3
N/C(=N\OC(=O)c1ccc(Cl)cc1Cl)c1cccnc1 | -221.9 | -17.7 | 21.5 | -38.7 | -259.0 | -17.0
COc1ccc(N=C2NN=C(c3ccc4c(c3)OCCO4)CS2)cc1 | -225.5 | 1.3 | 6.9 | 7.4 | -140.5 | -8.0
Cc1ccc(S(=O)(=O)n2nc(OC(=O)c3c(-c4ccccc4Cl)noc3C)cc2N)cc1 | 17.4 | 26.9 | 11.6 | 38.5 | 17.4 | -4.8
COc1cc2c(cc1OC)C(=O)C(c1ccc3c(c1)OCO3)CC2 (centres undefined) | -14.6 | -33.3 | -0.8 | -13.8 | -26.7 | 2.8
COc1ccnc(Oc2ccccc2)c1C(=O)N/C=N/OCc1ccc(F)cc1Cl | 56.9* | 39.5 | 19.0 | 2.5 | -12.2 | -25.8
C[C@]12C=CC(=O)C=C1CC[C@@H]1[C@@H]2[C@@H](O)C[C@@]2(C)[C@H]1CC[C@]2(O)C(=O)CO | 6.8 | 73.4* | -6.6 | 26.5 | 23.7 | 26.5
CCOc1ccc(S(=O)(=O)N(C)c2ccc(OCC(=O)Nc3nc4ccccc4s3)cc2)cc1 | 14.8 | -11.9 | 74.0* | 34.2 | 10.8 | 5.7
Cc1nc2c(nc1C)C(=O)c1ccccc1C2=O | 7.6 | 60.6* | 15.3 | -5.0 | -5.0 | -13.3
Nc1cc2c3ccccc3ccc2c2ccccc12 | 71.7* | 87.6* | 103.5* | 37.4 | -318.4 | -78.0*
O=C(N/N=C/c1ccc(-c2ccccc2Cl)o1)c1ccccc1 | -161.8 | -16.5 | -23.5 | -16.6 | -234.8 | -5.9
NS(=O)(=O)c1ccc(N=Nc2c[nH]c(=O)c(O)c2)cc1 | 16.9 | 2.6 | 1.9 | 6.8 | 41.1* | 0.7
Cc1ccc(-c2c3c(nc4sc(C(N)=O)c(N)c24)CCC3)cc1 | -143.9 | 13.5 | 29.9 | -5.7 | 29.4 | 0.6
COc1ccc(C(C)=O)cc1CSc1nnc(Nc2ccc(C)cc2)s1 | 8.1 | 24.0 | 62.6* | 29.0 | 15.0 | -3.7
CSCC[C@@H](CO)NC(=O)[C@H]1O[C@@H](n2ccc(N)nc2=O)[C@H](O)[C@@H]1O | 6.8 | -0.3 | -3.0 | -3.4 | 1.1 | 0.3
O=C(Nc1cc(F)ccc1F)C1CCCN(c2ncnc3c2nc2n3CCCCC2)C1 (centres undefined) | 51.7* | -24.3 | 23.1 | 4.6 | 7.6 | -2.1
COc1cc(C(=O)NCC(=O)N2CCN(S(=O)(=O)c3ccccc3C(F)(F)F)CC2)cc(OC)c1OC | 14.1 | -13.2 | -15.7 | 1.9 | 13.1 | -3.7
COc1cccc(CN(C)C(=O)c2ccc(OCC(=O)Nc3cccc(C(F)(F)F)c3)c(OC)c2)c1 | 15.2 | -10.0 | 60.5* | 40.2 | -17.9 | -8.1
O=Nc1c(O)n(Cc2ccc(Cl)cc2)c2ccccc12 | 29.9 | 30.4 | -15.3 | 8.4 | 21.3 | 12.4
COC(=O)C(Sc1ccc(Cl)cc1)C1SC(=S)N(Cc2ccccc2)C1=O (centres undefined) | 9.8 | 57.8* | 13.9 | -10.1 | -5.9 | -11.3
c1ccc(-n2cnc3cc(NCc4cccs4)ccc32)cc1 | -67.1 | -8.2 | 92.8* | 82.7* | -62.2 | -11.7
Cc1cc(C)cc(Nc2ncc3c(n2)CC(c2ccco2)CC3=O)c1 (centres undefined) | -6.4 | -9.2 | -4.7 | -16.1 | -37.9 | -0.6
CCOC(CNc1ncnc2sc(-c3ccccc3)cc12)OCC | -25.6 | 3.5 | -3.5 | -8.9 | -38.4 | -12.0
C[C@H]1[C@H](C)CC[C@]2(C(=O)O)CC[C@]3(C)C(=CC[C@@H]4[C@@]5(C)CC[C@H](O)C(C)(C)[C@@H]5CC[C@]43C)[C@H]12 | 52.9* | 7.4 | -47.6 | 12.5 | 5.0 | -2.8
SMILES | Peg3 promoter | CF NFkB block | TWEAK-Fn14 inh | TROY NFkB inh | HIF-2a block | KKLEB cytotox
C/C(=N/OC(=O)c1ccc(C)cc1)c1cccs1 | -36.1 | -4.1 | 28.9 | 61.6* | -99.7 | 7.1
CSCCC(NS(=O)(=O)c1ccc2c(c1)OCCO2)C(=O)N(C)Cc1ccc(C)cc1 (centres undefined) | 18.4 | 6.3 | 15.3 | 0.6 | 14.3 | -12.6
CCOC(=O)c1sc(NC(=O)Nc2ccccc2F)nc1C | -28.3 | 11.3 | 94.1* | 82.1* | -6.1 | -34.6
N/C(=N\OC(=O)COc1ccc(Br)cc1Cl)c1ccccn1 | -183.1 | 1.8 | 66.4* | 21.5 | -55.6 | -22.7
CC(C)OC(=O)c1ccc(NCc2cc(O)ccc2O)cc1 | 46.3 | 71.8* | 101.1* | 16.3 | 34.6 | -9.4
COc1cc2cc(-c3ccc(OC)c(OC)c3C)nc(N)c2cc1OC | 64.8* | 10.4 | -11.7 | 13.0 | 23.1 | 1.6
CC(=O)Nc1ccc(NC(=O)c2ccc(N(Cc3ccccc3C)S(C)(=O)=O)cc2)cc1 | 10.8 | -18.0 | 85.8* | -13.3 | 27.1 | -2.9
COc1cccc(N2CC(=O)Nc3c(oc4nc(-c5ccccc5)cc(C)c34)C2=O)c1 | -0.8 | 1.4 | 40.6 | 70.9* | 14.9 | -4.9
COc1ccccc1-c1cc(C(F)(F)F)nc(S(=O)(=O)CCCC(=O)Nc2cc(C)on2)n1 | 105.6* | 85.7* | 39.3 | 39.2 | 72.7* | -65.8*
CC(=O)CSc1nnc(-c2ccc3c(c2)OCO3)o1 | -70.4 | -18.3 | 58.0* | 30.9 | -28.3 | 2.4
COc1ccc(-n2c(-c3ccccc3)c[n+]3c2CCC3)cc1 | -2.3 | -8.3 | 86.3* | -7.8 | 16.5 | 11.2
O=C(COC(=O)COc1ccc(Br)cc1)NNC(=O)c1ccccc1 | -15.9 | 10.3 | 2.2 | -4.5 | 15.7 | -3.4
Brc1csc(/C=N/Nc2nc3ccccc3s2)c1 | -274.4 | -37.9 | 30.2 | -11.2 | -242.3 | -6.4
CCOc1ccc(/C=C2\SC(=S)N(CCC(=O)O)C2=O)cc1 | 24.1 | 7.8 | 86.4* | 57.8* | 90.5* | 0.2
CC(NC(=S)N1CCN(c2ccccc2)CC1)c1ccccc1 (centres undefined) | 11.2 | -6.7 | 64.8* | 7.9 | -3.2 | 0.6
CCc1ccc(Nc2n[n+](-c3ccccc3)c(-c3ccc(OCc4ccccc4)cc3)s2)cc1 | 6.8 | 12.5 | 82.5* | 36.0 | -13.2 | 0.9
CC1CCC(C(C)C)C(OC(=O)CSc2nc(N)cc(=O)[nH]2)C1 (centres undefined) | 17.2 | 1.9 | 0.1 | 3.2 | 6.1 | -0.3
Cc1ccc(S(=O)(=O)N2CCOCC2)cc1C(=O)OCC(=O)c1c(N)n(C)c(=O)n(C)c1=O | 24.4 | 22.6 | -0.3 | -9.2 | 9.7 | 1.7
